# Test results: PubChem BioAssay (NCATS)
# Results filed as inconclusive are left out. Entries that show only a call come without a potency. The source made the active and inactive calls. Calls come from the whole dose curve; as a rule, active = well fitted curve in the direction sought with a large enough effect; inconclusive = small, poorly fitted or top-dose-only effect, or another doubt; inactive = no such curve, though single readings can be large; an effect the other way counts as inactive or inconclusive.
# Key:
# [1] = molecular target: phosphoglycerate mutase (Leishmania major) (UniProt Q4Q090); test: qHTS Validation Assay to Find Inhibitors of Phosphoglycerate Mutase (AID 504548); conditions: Potency: inhibition qHTS;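 note: end-point luminescence from Kinase-GloPlus after the PGAM reaction; series mostly up to about 58 µM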
# Sequence of phosphoglycerate mutase (Leishmania major) (Q4Q090 1-553): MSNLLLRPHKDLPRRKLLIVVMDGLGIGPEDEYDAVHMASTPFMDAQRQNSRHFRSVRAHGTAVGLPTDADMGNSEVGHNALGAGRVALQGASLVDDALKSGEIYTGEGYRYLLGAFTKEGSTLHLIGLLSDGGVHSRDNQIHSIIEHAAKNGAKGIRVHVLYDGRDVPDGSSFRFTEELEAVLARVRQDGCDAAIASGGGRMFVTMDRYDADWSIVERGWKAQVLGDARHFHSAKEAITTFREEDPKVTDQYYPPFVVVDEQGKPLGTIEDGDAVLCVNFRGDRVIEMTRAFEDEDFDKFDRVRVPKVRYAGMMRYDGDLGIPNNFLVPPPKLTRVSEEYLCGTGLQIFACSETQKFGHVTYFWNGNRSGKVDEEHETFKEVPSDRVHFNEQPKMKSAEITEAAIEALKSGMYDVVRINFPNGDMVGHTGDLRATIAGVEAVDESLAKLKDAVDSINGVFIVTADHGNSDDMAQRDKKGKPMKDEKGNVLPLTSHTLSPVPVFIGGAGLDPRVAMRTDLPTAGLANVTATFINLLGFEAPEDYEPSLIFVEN
# In short: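 Inhibition of L. major PGAM was assessed by Kinase-GloPlus luminescence following a 45-minute room-temperature reaction with enzyme at 1.25nM final.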
# [2] = molecular target: Ubiquitin carboxyl-terminal hydrolase 1 (Homo sapiens) (UniProt O94782); test: Inhibitors of USP1/UAF1: Pilot qHTS (AID 504865); note: nearly all actives have a fitted effect of over 35% in size; note: potency is the fitted concentration of half-maximal effect
# Sequence of Ubiquitin carboxyl-terminal hydrolase 1 (Homo sapiens) (O94782 whole entry, looked up): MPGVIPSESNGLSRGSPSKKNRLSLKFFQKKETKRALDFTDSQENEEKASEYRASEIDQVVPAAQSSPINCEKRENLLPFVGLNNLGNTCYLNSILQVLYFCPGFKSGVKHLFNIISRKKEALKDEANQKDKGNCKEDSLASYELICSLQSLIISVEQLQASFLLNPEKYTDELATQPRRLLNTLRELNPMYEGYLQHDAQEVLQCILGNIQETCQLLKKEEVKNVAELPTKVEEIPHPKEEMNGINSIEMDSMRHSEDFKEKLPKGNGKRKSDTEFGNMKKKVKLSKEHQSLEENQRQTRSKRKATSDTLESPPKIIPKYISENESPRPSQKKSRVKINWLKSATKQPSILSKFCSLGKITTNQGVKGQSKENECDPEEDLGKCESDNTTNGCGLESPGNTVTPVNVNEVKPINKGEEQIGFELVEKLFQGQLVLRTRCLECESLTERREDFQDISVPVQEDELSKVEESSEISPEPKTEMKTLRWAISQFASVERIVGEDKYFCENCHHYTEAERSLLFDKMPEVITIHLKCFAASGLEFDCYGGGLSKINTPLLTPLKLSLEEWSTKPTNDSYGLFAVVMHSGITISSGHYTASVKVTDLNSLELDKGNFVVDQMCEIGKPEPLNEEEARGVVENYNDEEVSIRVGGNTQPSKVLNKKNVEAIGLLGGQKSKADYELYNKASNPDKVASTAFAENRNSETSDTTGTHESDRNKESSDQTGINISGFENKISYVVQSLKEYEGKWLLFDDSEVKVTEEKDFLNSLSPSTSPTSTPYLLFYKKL
# In short: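 1nM USP1/UAF1 + cpd, 15 min RT; start w/ Ub-Rho 150nM final; kinetic FL 480/540 nm, 6 reads q60 s. Buffer 50mM HEPES pH 7.8, 0.5mM EDTA, 1mM TCEP, 0.01% Tween-20, 0.1 mg/ml BSA.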
# [3] = qHTS for Inhibitors of ATXN expression: Validation of Cytotoxic Assay (AID 588349)
# In short: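 Cytotoxicity counter-screen: HEK293 cells exposed to compound titrations, 72 hr, 37 degrees C. Read-out is intracellular ATP (CellTiter Glo luminescence) as a viability measure.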
# [4] = qHTS for Inhibitors of ATXN expression: Validation (AID 588378); note: series mostly up to about 57 µM; nearly all actives have a fitted effect of over 75% in size
# In short: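 Cells: HEK293-ATXN2-FFLuc, phenol-red free DMEM, 2 h attachment. Compound pin-transfer, 24 h, 37 degrees C, 5% CO2. CellTiter-Fluor 30 min, Ex405/Em525; Bright-Glo 5 min, luminescence 2 s exposure.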
SMILES,Potency [1],Potency [2],Potency [3],Potency [4]
CN(C)c1nc(N)c(C(=O)N=C(N)N)nc1Cl,inactive,inactive,inactive,
N#C/C(=C\c1ccc(-c2cc(Cl)ccc2Cl)o1)C(=O)Nc1cccc2ncccc12,inactive,15.8 µM (active),,
OCC1O[C@H]([S-])[C@H](O)[C@@H](O)[C@@H]1O.[Au+] (stereo not given in full),inactive,inactive,,
Ic1ccc(N2CCN(Cc3c[nH]c4ncccc34)CC2)cc1,inactive,50.1 µM (active),,
NO,inactive,inactive,inactive,inactive
CC[C@@H](C)[C@H]1O[C@]2(CC[C@H]1C)C[C@@H]1C[C@@H](CC=C(C)[C@@H](O[C@H]3C[C@H](OC)[C@@H](O[C@H]4C[C@H](OC)[C@@H](O)[C@H](C)O4)[C@H](C)O3)[C@@H](C)C=CC=C3CO[C@@H]4[C@H](O)C(C)=C[C@@H](C(=O)O1)[C@]34O)O2,inactive,,,
CC(C)NC[C@@H](O)c1ccc(O)c(O)c1,inactive,inactive,,
COc1cc(OC)c(/C=C2/C(=O)Nc3ccccc32)c(OC)c1,inactive,inactive,,
C[N+]1(C)C2CC(OC(=O)[C@H](CO)c3ccccc3)CC1C1OC12 (stereo not given in full),inactive,inactive,inactive,
S=C(S)OC1CC2CC1C1CCCC21 (stereo not given),inactive,inactive,inactive,
Nc1nc(Cl)nc2c1ncn2[C@@H]1O[C@H](CO)[C@@H](O)[C@H]1O,inactive,inactive,inactive,
C=C[C@@H]1CN2CC[C@@H]1C[C@H]2[C@H](O)c1ccnc2ccc(OC)cc12,inactive,,,
COc1cccc(C(=O)NCCN2CCN(c3ccc(Cl)cc3)CC2)c1,inactive,inactive,inactive,inactive
C=C[C@H]1CN2CC[C@@H]1C[C@@H]2[C@@H](O)c1ccnc2ccc(OC)cc12,inactive,,,
CCCCCCCCc1ccc(-c2ccc(C(=O)O)cc2)cc1,inactive,50.1 µM (active),inactive,inactive
CC(C)(C)c1ccc(S(=O)(=O)/C=C/C#N)cc1,inactive,inactive,,
CC(C)ON([C@@H](C(=O)NO)C(C)C)S(=O)(=O)c1ccc(-c2ccccc2)cc1,inactive,,,
CN1CCc2cccc3c2C1Cc1ccc(O)c(O)c1-3 (stereo not given),inactive,inactive,,
Oc1ccc(C2CNCc3sccc32)cc1O (stereo not given),inactive,inactive,,
O=Nc1ccc2oc(=O)ccc2c1,inactive,,,
CN1C2CCC1CC(OC(=O)C(O)c1ccccc1)C2 (stereo not given),inactive,inactive,inactive,inactive
Nc1ncnc2c1ncn2[C@@H]1O[C@H](COP(=O)(O)CP(=O)(O)OP(=O)(O)O)[C@@H](O)[C@H]1O,inactive,inactive,inactive,inactive
O=C(O)CC[C@@H](C(=O)O)N1C(=O)c2ccccc2C1=O,inactive,inactive,inactive,inactive
Nc1ncnc2c1ncn2[C@@H]1O[C@H](COP(=O)(O)OP(=O)(O)OP(=O)(O)OP(=O)(O)OC[C@@H]2O[C@H](n3cnc4c(N)ncnc43)[C@@H](O)[C@H]2O)[C@@H](O)[C@H]1O,inactive,inactive,inactive,inactive
N#C/C(=C\c1c[nH]c2ccccc12)C(=O)c1ccc(O)c(O)c1,inactive,inactive,inactive,inactive

SMILES,Potency [1],Potency [2],Potency [3],Potency [4]
CN(C)C(N)=NCCC[C@H](N)C(=O)O,inactive,inactive,inactive,inactive
COc1cccc(OC)c1OCCNCC1COc2ccccc2O1 (stereo not given),inactive,inactive,inactive,inactive
CC(COc1ccc(/C=C/c2ccccc2)cc1)[N+](C)(C)C (stereo not given),inactive,inactive,inactive,inactive
O=C1NC(=O)/C(=C/c2ccc(-c3ccc(F)cc3O)o2)S1,inactive,44.7 µM (active),inactive,inactive
O=C(c1ccc(Cl)cc1)N1CCN(c2ccc([N+](=O)[O-])c3ncccc23)CC1,inactive,inactive,inactive,inactive
NCCNC(=O)c1ncsc1-c1cccc(F)c1,inactive,inactive,inactive,inactive
CN(C)c1nc2c(Br)c(Br)c(Br)c(Br)c2[nH]1,inactive,inactive,inactive,inactive
N=C(N)SCCc1ccc(CCSC(=N)N)cc1,inactive,inactive,inactive,inactive
C[N+](C)(C)CCOP(=O)(O)OP(=O)([O-])OC[C@H]1O[C@@H](n2ccc(N)nc2=O)[C@H](O)[C@@H]1O,inactive,inactive,inactive,inactive
COc1cc(C(O)CO)ccc1OS(=O)(=O)O (stereo not given),inactive,inactive,inactive,inactive
OC[C@H]1O[C@@H](n2cnc3c(NC4CCCC4)ncnc32)[C@H](O)[C@@H]1O,inactive,inactive,inactive,inactive
NCCCCC(=O)O,inactive,inactive,inactive,inactive
O=[N+]([O-])c1ccc(CSc2ncnc3c2ncn3[C@@H]2O[C@H](CO)[C@@H](O)[C@H]2O)cc1,inactive,inactive,inactive,inactive
CN(C)CCCO[C@@H]1[C@H]2OC(C)(C)O[C@H]2O[C@@H]1[C@H](O)CO,inactive,inactive,inactive,inactive
Cn1c(=O)c2[nH]c(-c3ccccc3)nc2n(C)c1=O,inactive,inactive,inactive,inactive
NCCSSCCN,inactive,inactive,inactive,inactive
C=CC(C)=C[C@@]1(C)SC(=O)C(C)=C1O,inactive,inactive,inactive,inactive
Clc1ccc(N2CCN(Cc3cc4ccccn4n3)CC2)cc1,inactive,inactive,inactive,inactive
C=CC(=O)c1ccc(CCCCCC)cc1,inactive,56.2 µM (active),inactive,inactive
CNc1ncnc2c1ncn2[C@@H]1O[C@H](CO)[C@@H](O)[C@H]1O,inactive,inactive,inactive,inactive
NC(=O)C(=O)O,inactive,inactive,inactive,inactive
NC[C@H]1O[C@@H](n2cnc3c(N)ncnc32)[C@H](O)[C@@H]1O,inactive,inactive,inactive,inactive
NCCCS(=O)(=O)O,inactive,inactive,inactive,inactive
Nc1nc(Cl)nc2c1ncn2[C@@H]1O[C@H](COP(=O)(O)OP(=O)(O)OP(=O)(O)O)[C@@H](O)[C@H]1O,inactive,inactive,inactive,inactive
Nc1nc(SCc2ccc([N+](=O)[O-])cc2)c2ncn([C@@H]3O[C@H](CO)[C@@H](O)[C@H]3O)c2n1,inactive,inactive,inactive,inactive

SMILES,Potency [1],Potency [2],Potency [3],Potency [4]
CO/S(=N\S(=O)(=O)c1ccc(Cl)cc1)c1ccc([N+](=O)[O-])cc1 (stereo not given),inactive,31.6 µM (active),inactive,inactive
CSc1nc(N)c2ncn([C@@H]3O[C@H](COP(=O)(O)OP(=O)(O)OP(=O)(O)O)[C@@H](O)[C@H]3O)c2n1,inactive,inactive,inactive,inactive
CNC(=O)[C@H]1O[C@@H](n2cnc3c(NCc4cccc(I)c4)ncnc32)[C@H](O)[C@@H]1O,inactive,inactive,inactive,inactive
Cc1ccccc1CNc1ncnc2c1ncn2C1OC(CO)C(O)C1O (stereo not given),inactive,inactive,inactive,inactive
CC1CN(S(=O)(=O)c2cccc3cnccc23)CCN1 (stereo not given),inactive,inactive,inactive,inactive
C=CC(N)CCC(=O)O (stereo not given),inactive,inactive,inactive,inactive
CCc1c(C(=O)NCCc2ccc(N3CCCCC3)cc2)[nH]c2ccc(Cl)cc12,inactive,inactive,inactive,inactive
CC(C)CC(NP(=O)(O)O[C@@H]1O[C@@H](C)[C@H](O)[C@@H](O)[C@H]1O)C(=O)NC(Cc1c[nH]c2ccccc12)C(=O)O (stereo not given in full),inactive,inactive,inactive,inactive
CN1CCc2ccccc2Cc2[nH]c3ccccc3c2CC1,inactive,inactive,inactive,inactive
CCN(CC)c1ncnc2c1ncn2[C@@H]1O[C@H](COP(=O)(O)OP(=O)(O)C(Br)(Br)P(=O)(O)O)[C@@H](O)[C@H]1O,inactive,inactive,inactive,inactive
CN(C)c1ccc(/C=C2\C(=O)Nc3ccccc32)cc1,inactive,inactive,inactive,inactive
Cc1cc(NC2CCCCC2)nc(-n2nc(C)cc2C)n1,inactive,inactive,inactive,inactive
O=C(O)CC1CC(c2ccccc2)=NO1 (stereo not given),inactive,inactive,inactive,inactive
c1ccc(-c2ccccn2)nc1,inactive,inactive,inactive,inactive
CO/N=C(\C(=O)N[C@@H]1C(=O)N2C(C(=O)O)=C(COC(C)=O)CS[C@H]12)c1csc(N)n1,inactive,inactive,inactive,inactive
CCCCN1CCC(n2c(=O)[nH]c3ccccc32)CC1,inactive,inactive,inactive,inactive
OC[C@H]1O[C@@H](n2cnc3c(Nc4ccccc4)ncnc32)[C@H](O)[C@@H]1O,inactive,inactive,inactive,inactive
NC(=S)NCCC[C@H](N)C(=O)O,inactive,inactive,inactive,inactive
O=C(c1cc(O)c(O)c([N+](=O)[O-])c1)c1ccccc1F,inactive,inactive,inactive,inactive
CC(=O)N[C@H](C(=O)O)C(C)(C)SN=O,inactive,inactive,inactive,inactive
C[N+](C)(CCCCCC[N+](C)(C)CCCN1C(=O)c2cccc3cccc(c23)C1=O)CCCN1C(=O)c2cccc3cccc(c23)C1=O,inactive,inactive,inactive,inactive
CC1(C)CCC=[N+]1[O-],inactive,inactive,inactive,inactive
CN1CCc2cc(NC(=O)Nc3cccnc3)ccc21,inactive,inactive,inactive,inactive
OCC1O[C@H](O)C(Cl)C(O)C1O (stereo not given in full),inactive,inactive,inactive,inactive
NC(=S)c1ccc[n+]([C@@H]2O[C@@H](COP(=O)([O-])OP(=O)(O)OC[C@H]3O[C@@H](n4cnc5c(N)ncnc54)[C@H](OP(=O)(O)O)[C@@H]3O)C(O)C2O)c1 (stereo not given in full),inactive,inactive,inactive,inactive
